Laboratory results from PubChem BioAssay (NCI).
About 79,000 compounds went through this panel and 15% of them were active in at least one assay; those are over-represented in the sample as a whole. Active and inactive are the calls of the source. No stated cut-off is given here; in the data, active means growth inhibition above about 70%; inactive means the rest.

How the values were obtained:
[1] = NCI Yeast Anticancer Drug Screen. Data for the rad50 strain (AID 155);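 further: 0% = growth of vehicle-only cultures of the same strain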; conditions: S. cerevisiae rad50 strain growth inhibition; at 50.0 µM; active compounds read high
Method in brief: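 Yeast carrying a defined DNA repair defect were exposed to test compounds, and growth was compared with vehicle-treated controls to give percent inhibition.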

[2] = NCI Yeast Anticancer Drug Screen. Data for the mec2-1 strain (AID 157); conditions: S. cerevisiae mec2-1 strain, at 50.0 µM, active compounds read high
Method in brief: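 Yeast mec2-1 mutant treated with compound. Readout: growth inhibition vs vehicle controls.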

[3] = NCI Yeast Anticancer Drug Screen. Data for the sgs1 mgt1 strain (AID 161);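 further: 0% = growth of cultures given vehicle only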; conditions: S. cerevisiae sgs1 mgt1 strain, at 50.0 µM, active compounds read high
Method in brief: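 Genetically altered yeast, compound exposure, growth inhibition relative to vehicle.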

[4] = NCI Yeast Anticancer Drug Screen. Data for the cln2 rad14 strain (AID 165);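 further: 0% = growth equal to vehicle treated cultures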; conditions: S. cerevisiae cln2 rad14 strain, at 50.0 µM, active compounds read high
Method in brief: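 cln2 rad14 yeast strain; compound exposure; growth inhibition read vs vehicle controls.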

[5] = NCI Yeast Anticancer Drug Screen. Data for the bub3 strain (AID 167); conditions: S. cerevisiae bub3 mutant strain, at 50.0 µM, active compounds read high
Method in brief: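 Compounds were applied to a genetically altered yeast strain carrying a cell-cycle control defect. Growth inhibition was scored against vehicle-treated controls.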

[6] = NCI Yeast Anticancer Drug Screen. Data for the mlh1 rad18 strain (AID 175); conditions: S. cerevisiae mlh1 rad18 strain growth inhibition; at 50.0 µM; active compounds read high
Method in brief: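 Yeast w/ defined DNA-repair lesions; compound exposure; growth vs vehicle controls → % inhibition.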

Measured: growth inhibition

OCC(O)COc1ccc(OCc2ccccc2)cc1 (centres undefined)
inactive: [1] 2.65% | [2] -12.1% | [3] -3.4% | [4] -21.5% | [5] -5.05% | [6] -20.3%

N=c1c2ccccc2c2ccccc2n1O
inactive: [1] 2.15% | [2] -5.05% | [3] -19.1% | [4] -11.4% | [5] -5.75% | [6] -19.4%

COc1ccc(/C=N\NC(=O)N/N=C/c2ccc(OC)c(Br)c2)cc1Br
active: [6] 71.7%
inactive: [1] 44.3% | [2] 39.7% | [3] 44.6% | [4] 49.5% | [5] 39.2%

O=C(Nc1ccccc1[N+](=O)[O-])OCc1ccccc1
inactive: [1] -10.7% | [2] 10.4% | [3] 13.5% | [4] 10.1% | [5] 1.6% | [6] 8.2%

O=[N+]([O-])c1ccc(OCCCCCBr)c(Cl)c1
inactive: [1] -1.95% | [2] 47.1% | [4] -26.7% | [5] 66.2% | [6] 54.7%
active: [3] 70.3%

CCOC(=O)/C(C#N)=C(\C)c1ccc(O)c(OC)c1
inactive: [1] 11.4% | [2] 8.95% | [3] -3.45% | [4] 24.1% | [5] -8.1% | [6] 14.8%

O=C(CN1CCCC1)Nc1ccc2sc3ccccc3c(=O)c2n1
inactive: [1] 17.2% | [2] -29.7% | [3] -5.75% | [4] 21.6% | [5] 11% | [6] 3.55%

COc1ccc(C2C(C)C(=O)C(C)C(c3ccc(OC)cc3)N2N=O)cc1 (centres undefined)
inactive: [1] 3.15% | [2] 6.4% | [3] 15.6% | [4] -1.2% | [5] 26.6% | [6] 32.8%

O=c1oc2ccc([N+](=O)[O-])cc2cc1-c1csc(-c2ccccc2)n1
inactive: [1] 3% | [2] -9.35% | [3] -7.05% | [4] 7.45% | [5] -26.3% | [6] -48.8%

O=c1[nH]cc(SSc2c[nH]c(=O)[nH]c2=O)c(=O)[nH]1
inactive: [1] 13.4% | [2] 15.7% | [3] 4.2% | [4] -25.3% | [5] 29.9% | [6] 12.9%

CCCCNC(=S)N/N=C/c1ccc(OC)cc1
inactive: [1] -10.8% | [2] 1.55% | [3] -1.3% | [4] -41% | [5] -1.85% | [6] -6.45%

COC(=O)N1C(C#N)=CCc2ccccc21
inactive: [1] 26.4% | [2] 31.2% | [3] 16.9% | [4] -6.25% | [5] 3.8% | [6] 5.65%

C(CCN1CCOCC1)CN1CCOCC1
inactive: [1] -3.4% | [2] 4.5% | [3] 0.45% | [4] -4.1% | [5] -10.7% | [6] 1.15%

CC(CO)(CO)CN1CCCCC1
inactive: [1] -2.25% | [2] 5.2% | [3] -1.85% | [4] -36.5% | [5] -12.4% | [6] 1.8%

CCOC(=O)C(NC(=O)CC)(Nc1ccc(S(=O)(=O)Nc2ncccn2)cc1)C(F)(F)F (centres undefined)
inactive: [1] -19.4% | [2] -14.9% | [3] -10.5% | [4] 20.1% | [5] -9.55% | [6] -7.05%

COc1ccc(O)c(/C=N\N=C\c2cc(OC)ccc2O)c1
inactive: [1] -1.25% | [2] -1.15% | [3] -2.3% | [4] -22.5% | [5] 22.9% | [6] -2.8%

CCCc1c(C(=O)OCC)[nH]c(C(=O)CCC(=O)c2[nH]c(C(=O)OCC)c(CCC)c2C(=O)OCC)c1C(=O)OCC
inactive: [1] 20.2% | [2] -13.5% | [3] -10.9% | [4] -19.4% | [5] -15.7% | [6] 2.35%

CN(C)CCNC(=O)C(C)(C)Oc1ccc(C(=O)c2ccc(Cl)cc2)cc1Cl
inactive: [1] -1.55% | [2] 6.1% | [3] -18.1% | [4] -21.6% | [5] -30.8% | [6] 40.2%

Cc1nn(CCO)c(N)c1C(N)=O
inactive: [1] 5.35% | [2] -4.25% | [3] 5.55% | [4] -13.4% | [5] 4.9% | [6] 16.9%

COc1ccc(Cl)cc1NC(=O)CC(C)=O
inactive: [1] -9.9% | [2] -12.2% | [3] 3.45% | [4] 6.45% | [5] -3.2% | [6] -5.95%

CN(C)C/C=C(/c1ccc(Br)cc1)c1cccnc1
inactive: [1] -5.75% | [2] -16% | [3] -3.7% | [4] -20.4% | [5] -12.6% | [6] 1.65%

Clc1ccccc1C1Nc2ccccc2S1 (centres undefined)
inactive: [1] 39.7% | [2] 17.6% | [3] 48.2% | [4] -7.75% | [5] 13.3% | [6] 38.2%

CO[C@H]1CC2CC1C1C3=C(NC21)C1(O)C[C@H]2CN(CC3)C1C[C@@H]2C(C)CO (some centres undefined)
inactive: [1] -3.6% | [2] 9.9% | [3] 2.75% | [4] -0.15% | [5] 1.45% | [6] -23.6%

CS(=O)c1ccc(C(F)(F)F)cc1C(=O)O (centres undefined)
inactive: [1] -3.3% | [2] 9.95% | [3] 9.7% | [4] -24.4% | [5] -20.5% | [6] 9.85%

O=C(CO)c1ccc([N+](=O)[O-])cc1
inactive: [1] 16.8% | [2] 34.3% | [3] 1.85% | [4] 7.5% | [5] 13.4% | [6] 40.4%

N#CC(c1ccccc1)N(CCc1ccccc1)C(=O)c1ccccc1 (centres undefined)
inactive: [1] -3.7% | [2] 1.7% | [3] -23.4% | [4] -18.7% | [5] -27.8% | [6] -48.2%

O=C(O)C1CCC(C(=O)O)CC1.[NH-]C1CCCCC1[NH-].[Pt+2] (centres undefined)
inactive: [1] 45.6% | [2] -29.9% | [3] -1.15% | [4] 6.9% | [5] -19.9% | [6] -70.4%

c1ccc(CCNCc2ccc(CNCCc3ccccc3)cc2)cc1
inactive: [1] -5.75% | [2] -23.9% | [3] -12.2% | [4] 5.05% | [5] -0.25% | [6] 3.45%

COC(=O)C(Cc1ccccc1)NP(=O)(O)OCC1OC(n2cc(I)c(=O)[nH]c2=O)CC1O (centres undefined)
inactive: [1] -11.8% | [2] -2.65% | [3] -15.2% | [4] -10.5% | [5] -10.1% | [6] 0.85%

CCCCOC(=O)NCNC(=O)OCCCC
inactive: [1] 23.2% | [2] -7.1% | [3] -2.1% | [4] -15% | [5] 1.6% | [6] 14.9%

CSCCC(N)=O
inactive: [1] -10.2% | [2] -6.95% | [3] 9.8% | [4] 0.05% | [5] -16.8% | [6] 2.9%

CC(C)(C)C1CCC2c3c([nH]c4ccccc34)C3C(=O)N(c4ccc(Br)cc4)C(=O)C3C2C1 (centres undefined)
inactive: [1] 12.8% | [2] 11.8% | [3] 8.05% | [4] -35.6% | [5] 13.8% | [6] 6.15%

O=c1[nH]nc(SCc2ccccc2)c(=O)n1C(c1ccccc1)c1ccccc1
inactive: [1] 26.4% | [2] 12.4% | [3] 18.6% | [4] 28.2% | [5] 8.05% | [6] 5.3%

CCOC(=O)C1C(=O)CC(C)(O)C(C(=O)OCC)C1c1ccc(N(C)C)cc1 (centres undefined)
inactive: [1] -32.7% | [2] -15.7% | [3] -3.6% | [4] -37% | [5] -1.4% | [6] -10.2%

O=[N+]([O-])c1ccc(N=Nc2ccc(N(CCO)CCO)cc2)cc1
inactive: [1] -5.7% | [2] -8.35% | [3] 24% | [4] 1.25% | [5] 20.2% | [6] 6.1%

CC(=O)Nc1cc2cc(NC=C(C#N)C#N)ccc2oc1=O
inactive: [1] -1.8% | [2] -27.3% | [3] 14.1% | [4] 15.9% | [5] 18.3% | [6] -2.5%

O=C(C[n+]1cccc2ccccc21)c1ccc(F)cc1
inactive: [1] -0.05% | [2] -10.3% | [3] 18.1% | [4] 17% | [5] 10.2% | [6] -3%

CC1CCCC(C)N1 (centres undefined)
inactive: [1] 2.5% | [2] -9.05% | [3] -1.75% | [4] -1.95% | [5] 1.5% | [6] 10.8%

Cc1cn(C2CC(NO)C(CO[Si](C)(C)C(C)(C)C)O2)c(=O)[nH]c1=O (centres undefined)
inactive: [1] -3.75% | [2] -0.25% | [3] -3.45% | [4] -3.9% | [5] -30.4% | [6] -35.7%
